According to ChEMBL document CHEMBL4513146, “CO-ADD screening of Karazin Kharkiv National University (Ukraine) compounds”:
Measured potencies and affinities stand elsewhere.

Test system: Klebsiella pneumoniae
Conditions: Concentration 32 ug.mL-1;; ASSAY_TEST Inhibition of Bacterial Growth; detection method Absorption (OD600); MEDIA CAMHB; plate type 384well; NBS; CORNING #3640; time 18 hr

SMILES	Inhibition
Cc1cccc(Oc2nc3ccccc3n3c(=O)n(CC(=O)Nc4ccc5c(c4)OCCO5)nc23)c1C	14.16%
CCc1nnc2c(=O)n(CC(=O)Nc3ccc(C#N)cc3)c3ccccc3n12	5.17%
CCOC(=O)c1cccc(NC(=O)CSc2nc3ccccc3n3c(C(C)C)nnc23)c1	16.4%
C=Cc1ccc(CSc2nnc3c(=O)n(-c4cccc(OC)c4)ccn23)cc1	9.99%
CCc1nnc2c(=O)n(CC(=O)Nc3ccc(Br)cc3F)c3ccccc3n12	8.6%
O=C(Cn1nc2c(Sc3ccccc3)nccn2c1=O)Nc1ccc2c(c1)OCCO2	12.02%
COC(=O)c1ccc(NC(=O)Cn2nc3ccc(Sc4ccc(C)cc4)nn3c2=O)cc1	13.07%
COc1ccc(NC(=O)Cn2nc3ccc(SC(C)(C)C)nn3c2=O)cc1OC	16.54%
Cc1ccc(CN(c2cccc(F)c2)S(=O)(=O)c2ccc3nnc(C)n3c2)cc1	-4.46%
CCc1nnc2ccc(S(=O)(=O)N(Cc3cccc(OC)c3)c3ccc(F)cc3)cn12	3.57%
Cc1ccc(-c2cc3c4nn(CC(=O)NCc5ccccc5Cl)c(=O)n4ccn3n2)cc1C	7.47%
CCc1ccc(NC(=O)CSc2nnc3c(=O)n(-c4ccccc4)ccn23)cc1	10.7%
Cc1cc(NC(=O)Cn2nc3ccc(SC(C)(C)C)nn3c2=O)ccc1Br	5.26%
COc1ccc(CNC(=O)Cn2nc3c(SC4CCCCC4)nccn3c2=O)cc1	14.45%
Cc1ccc(-c2ccc3nnc(CCC(=O)NCc4ccc(C(C)C)cc4)n3n2)cc1C	10.51%
O=c1c2nnc(SCc3ccc(Cl)cc3)n2ccn1-c1ccc(F)c(F)c1	10.1%
COc1cc(OC)c(NC(=O)Cn2nc3ccc(Sc4cccc(F)c4)nn3c2=O)cc1Cl	2.02%
CCc1ccccc1Sc1nccn2c(=O)n(CC(=O)N3CCN(c4ccccc4)CC3)nc12	-1.73%
CCOc1ccc(NC(=O)Cn2nc3c(Oc4cccc(OC)c4)nccn3c2=O)cc1	14.7%
CCc1ccccc1Sc1nccn2c(=O)n(CC(=O)NCc3cccs3)nc12	-0.44%

SMILES	Inhibition
Cc1ccc(Sc2nccn3c(=O)n(CC(=O)Nc4ccc(C)cc4Br)nc23)c(C)c1	10.73%
Cc1ccc(Cl)cc1NC(=O)CSc1nnc2c(=O)n(-c3ccccc3)ccn12	9.22%
O=C(Cn1nc2nc(Nc3ccc(F)cc3)ccn2c1=O)N1CCCC1	10.98%
Cc1ccc(-n2ccn3c(SCC(N)=O)nnc3c2=O)cc1C	20.66%
CC(C)c1nnc2c(SCC(=O)Nc3cccc(Cl)c3)nc3ccccc3n12	10.95%
Cc1ccc(-c2ccc3nnc(CCC(=O)NCc4cccc(Br)c4)n3n2)cc1C	-2.24%
O=c1c2sccc2n2c(SCc3cccc(C(F)(F)F)c3)nnc2n1Cc1ccc(F)cc1	10.74%
Cc1ccc(-c2ccc3nn(CC(=O)Nc4ccc(Br)cc4)c(=O)n3n2)cc1C	12.28%
CCOc1ccc(-n2ccn3c(SC(C)C(=O)Nc4cc(OC)cc(OC)c4)nnc3c2=O)cc1 (stereo not drawn)	7.45%
COc1cccc(-n2ccn3c(SCC(=O)Nc4ccc5c(c4)OCCO5)nnc3c2=O)c1	14.27%
Cc1ccc(NC(=O)Cn2c(=O)c3nnc(C(C)C)n3c3ccccc32)cc1	2.07%
CCCCOc1ccc(-c2cc3c4nnc(SCC(=O)Nc5ccc(CC)cc5)n4ccn3n2)cc1	9.73%
CCCCn1c(=O)c2sccc2n2c(=O)n(CC(=O)c3ccc(C)cc3C)nc12	10.99%
Cc1cccc(N(Cc2cccc(Cl)c2)S(=O)(=O)c2cccn3c(C)nnc23)c1	4.74%
COc1ccccc1N1CCN(C(=O)CSc2nnc3c(=O)n(-c4ccc(F)cc4)ccn23)CC1	11.85%
O=C(Cn1nc2ccc(C(=O)NCc3ccccc3)cn2c1=O)Nc1ccc(Br)cc1	-0.54%
Cc1ccc(F)cc1NC(=O)CSc1nc2ccccc2n2c(C)nnc12	10%
Cc1ccc(NC(=O)c2ccc3nnc(SCC(=O)Nc4ccc(Br)cc4)n3c2)cc1	8.72%
CCc1ccc(N(Cc2ccccc2Cl)S(=O)(=O)c2cccn3c(C)nnc23)cc1	4.84%

Test system: Candida albicans
Conditions: Concentration 32 ug.mL-1; ASSAY_TEST Inhibition of Fungal Growth; detection method Absorption (OD530)

SMILES	Inhibition
Cc1cccc(Oc2nc3ccccc3n3c(=O)n(CC(=O)Nc4ccc5c(c4)OCCO5)nc23)c1C	-0.7%
CCc1nnc2c(=O)n(CC(=O)Nc3ccc(C#N)cc3)c3ccccc3n12	10.64%
CCOC(=O)c1cccc(NC(=O)CSc2nc3ccccc3n3c(C(C)C)nnc23)c1	0.96%
C=Cc1ccc(CSc2nnc3c(=O)n(-c4cccc(OC)c4)ccn23)cc1	4.25%
CCc1nnc2c(=O)n(CC(=O)Nc3ccc(Br)cc3F)c3ccccc3n12	6.85%
O=C(Cn1nc2c(Sc3ccccc3)nccn2c1=O)Nc1ccc2c(c1)OCCO2	-0.06%
COC(=O)c1ccc(NC(=O)Cn2nc3ccc(Sc4ccc(C)cc4)nn3c2=O)cc1	2.46%
COc1ccc(NC(=O)Cn2nc3ccc(SC(C)(C)C)nn3c2=O)cc1OC	-0.86%
Cc1ccc(CN(c2cccc(F)c2)S(=O)(=O)c2ccc3nnc(C)n3c2)cc1	1.78%
CCc1nnc2ccc(S(=O)(=O)N(Cc3cccc(OC)c3)c3ccc(F)cc3)cn12	1.64%
Cc1ccc(-c2cc3c4nn(CC(=O)NCc5ccccc5Cl)c(=O)n4ccn3n2)cc1C	-1.05%
CCc1ccc(NC(=O)CSc2nnc3c(=O)n(-c4ccccc4)ccn23)cc1	2.07%
Cc1cc(NC(=O)Cn2nc3ccc(SC(C)(C)C)nn3c2=O)ccc1Br	32.86%
COc1ccc(CNC(=O)Cn2nc3c(SC4CCCCC4)nccn3c2=O)cc1	17.79%
Cc1ccc(-c2ccc3nnc(CCC(=O)NCc4ccc(C(C)C)cc4)n3n2)cc1C	5.56%
O=c1c2nnc(SCc3ccc(Cl)cc3)n2ccn1-c1ccc(F)c(F)c1	4.2%
COc1cc(OC)c(NC(=O)Cn2nc3ccc(Sc4cccc(F)c4)nn3c2=O)cc1Cl	6.91%
CCc1ccccc1Sc1nccn2c(=O)n(CC(=O)N3CCN(c4ccccc4)CC3)nc12	3.92%
CCOc1ccc(NC(=O)Cn2nc3c(Oc4cccc(OC)c4)nccn3c2=O)cc1	3.56%
CCc1ccccc1Sc1nccn2c(=O)n(CC(=O)NCc3cccs3)nc12	4.04%

SMILES	Inhibition
Cc1ccc(Sc2nccn3c(=O)n(CC(=O)Nc4ccc(C)cc4Br)nc23)c(C)c1	2.86%
Cc1ccc(Cl)cc1NC(=O)CSc1nnc2c(=O)n(-c3ccccc3)ccn12	2.4%
O=C(Cn1nc2nc(Nc3ccc(F)cc3)ccn2c1=O)N1CCCC1	0.53%
Cc1ccc(-n2ccn3c(SCC(N)=O)nnc3c2=O)cc1C	1.07%
CC(C)c1nnc2c(SCC(=O)Nc3cccc(Cl)c3)nc3ccccc3n12	2.12%
Cc1ccc(-c2ccc3nnc(CCC(=O)NCc4cccc(Br)c4)n3n2)cc1C	4.88%
O=c1c2sccc2n2c(SCc3cccc(C(F)(F)F)c3)nnc2n1Cc1ccc(F)cc1	2.55%
Cc1ccc(-c2ccc3nn(CC(=O)Nc4ccc(Br)cc4)c(=O)n3n2)cc1C	10.19%
CCOc1ccc(-n2ccn3c(SC(C)C(=O)Nc4cc(OC)cc(OC)c4)nnc3c2=O)cc1 (stereo not drawn)	1.5%
COc1cccc(-n2ccn3c(SCC(=O)Nc4ccc5c(c4)OCCO5)nnc3c2=O)c1	3.13%
Cc1ccc(NC(=O)Cn2c(=O)c3nnc(C(C)C)n3c3ccccc32)cc1	1.19%
CCCCOc1ccc(-c2cc3c4nnc(SCC(=O)Nc5ccc(CC)cc5)n4ccn3n2)cc1	2.18%
CCCCn1c(=O)c2sccc2n2c(=O)n(CC(=O)c3ccc(C)cc3C)nc12	-0.48%
Cc1cccc(N(Cc2cccc(Cl)c2)S(=O)(=O)c2cccn3c(C)nnc23)c1	3%
COc1ccccc1N1CCN(C(=O)CSc2nnc3c(=O)n(-c4ccc(F)cc4)ccn23)CC1	1.66%
O=C(Cn1nc2ccc(C(=O)NCc3ccccc3)cn2c1=O)Nc1ccc(Br)cc1	2.27%
Cc1ccc(F)cc1NC(=O)CSc1nc2ccccc2n2c(C)nnc12	1.14%
Cc1ccc(NC(=O)c2ccc3nnc(SCC(=O)Nc4ccc(Br)cc4)n3c2)cc1	1.55%
CCc1ccc(N(Cc2ccccc2Cl)S(=O)(=O)c2cccn3c(C)nnc23)cc1	5.69%
